L major viab: Leishmania major promastigote growth inhibition, primary screen. Leishmania major promastigotes, resazurin fluorescence viability. inhibition, % at 10 µM. 9% of 200,000 active; in the data active means inhibition above about 50%;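 further: promastigotes grown with compound for 44 hours at 28 °C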
Cl transport mod: KCC2 cotransporter modulators, thallium flux, primary screen, cell-based, HEK293 KCC2, FluoZin-2 fluorescence, MLSMR; Solute carrier family 12 member 5 (Homo sapiens), Q9H2X9; KCC2 cells, thallium flux FluoZin-2 fluorescence; B-score of Tl+ flux slope (higher = more flux/activation; lower = inhibition) at 10 µM; 2.2% of 190,000 active;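 active means thallium flux slope and its plate-corrected score both differing from the plate sample mean at a set confidence after two filtering rounds, in either direction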;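 further: slope of fluorescence scaled to starting intensity during 10 to 20 s after thallium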
ROMK mod: ROMK potassium channel modulators, primary screen, cell-based, thallium flux, MLSMR library; 2% of 130,000 active; AID 1918, 2009; ATP-sensitive inward rectifier potassium channel 1 (Homo sapiens), P48048; B-score at 10 µM; Tet-inducible ROMK, thallium flux fluorescence; actives lie on both sides;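 active means signal ratio slope over the read window, or its plate-corrected B-score, at least 3 SD from the plate mean, either direction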;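 further: B-score of the F/F0 ratio slope over 7 to 12 s after thallium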
Target sequence (P48048 whole entry, looked up): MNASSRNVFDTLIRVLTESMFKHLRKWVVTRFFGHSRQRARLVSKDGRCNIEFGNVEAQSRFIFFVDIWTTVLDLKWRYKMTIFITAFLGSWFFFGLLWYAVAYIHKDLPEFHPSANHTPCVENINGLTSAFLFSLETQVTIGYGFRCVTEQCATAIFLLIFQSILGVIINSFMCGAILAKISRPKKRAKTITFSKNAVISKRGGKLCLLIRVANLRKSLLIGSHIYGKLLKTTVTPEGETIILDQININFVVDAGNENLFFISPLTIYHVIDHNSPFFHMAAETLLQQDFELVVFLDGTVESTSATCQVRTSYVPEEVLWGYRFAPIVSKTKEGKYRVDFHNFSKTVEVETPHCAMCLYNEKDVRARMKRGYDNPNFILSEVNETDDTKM
Calpain2 inh: inhibitors of pig calpain II, primary screen, biochemical, fluorogenic peptide substrate, 1536-well; purified calpain II, 30 min; inhibition, % at 16 µM; 0.37% of 220,000 active;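 active means inhibition above about 50%, limit read from the data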
WT yeast gro inh: growth inhibition of WT strain, primary screen, mitochondrial fusion inhibitor project, WT and mutant strains, chemical genetic. inhibition, % at 10 µM. mitochondrial fusion phenotypic screen. 2.1% of 190,000 active; in the data active means inhibition above about 58%; tested in S. cerevisiae
Starred values were filed as active, the others as inactive; / = no result given. In the library only some 12% were active in any assay of this set; here they are far more common.

SMILES	L major viab	Cl transport mod	ROMK mod	Calpain2 inh	WT yeast gro inh
CC(C)N(Cc1nc(-c2ccccc2)no1)C(=O)C(Cl)(Cl)Cl	13	-0.025	0.48	40	72*
Cc1ccc(S(=O)(=O)N2CCC(=O)N(C(COCc3cccc(C)c3)Cc3ccccc3)CC2)cc1 (stereo not drawn)	36	-1.7	-1.7	7	7
O=C(CCN1CCOCC1)c1ccccc1	95*	-0.23	-0.38	14	20
CN(C(=O)c1ccccc1C(=O)OCC(=O)NCc1ccccc1)C1CCCCC1	67*	-0.041	/	6	1
CN(C)CCCNC(=O)c1ccc(-c2nc(-c3ccc(Cl)cc3)cs2)cc1	101*	/	-2.1	-422	91
O=C1CC(c2ccco2)Cc2c1cnn2-c1nc2ccccc2s1 (stereo not drawn)	-7	-0.067	-0.012	10	6
CCCNc1cc(C)c(C#N)c2nc3ccccc3n12	0	0.28	-0.4	-242	-12
CNC(=S)N1N=C(c2ccc(OC)cc2)CC1c1ccc(N(C)C)cc1 (stereo not drawn)	5	0.12	/	7	0
O=C1c2ccccc2C(=O)N1CCCc1nc(-c2ccccn2)no1	-5	/	/	11	-7
CCOC(=O)c1cc2c(ccn2C)n1Cc1cc(C)ccc1C	93*	0.54	/	2	67*
CC(=O)N1CCN(C(=S)c2cccc([N+](=O)[O-])c2)CC1	-4	-4.1	0.59	-27	-7
Cc1c(C(=O)NCc2ccc3c(c2)OCO3)oc2ccc(Br)cc12	-5	-0.81	-0.046	40	62*
Cc1cc(C)c(S(C)(=O)=O)c(N(C)N)n1	0	1.2	0.45	-10	-11
Clc1ccc(Cl)c(-c2ccc(/C=N/c3ncn[nH]3)o2)c1	21	-1	-2.1	15	18
CCOC(=O)c1ccc(NS(=O)(=O)N2CCCCCC2)cc1	95*	0.26	/	33	8
Cc1cccc(Cn2c(SCC(=O)Nc3ccccc3)nc3c2c(=O)[nH]c(=O)n3C)c1	33	-0.1	/	-54	14
COc1cc2cc(CN(Cc3cccs3)C(=S)Nc3ccc(C)cc3)c(=O)[nH]c2cc1OC	98*	-0.53	0.75	-48	5
O=C(NCCCn1ccnc1)c1ccc(N2CCCCCC2)c([N+](=O)[O-])c1	90*	-0.11	-1.7	8	-12
Cc1cccc(N=N/C(=C\O)C(=O)c2cccs2)c1	76*	0.33	-0.14	-30	31
Cc1cccc[n+]1CC(=O)/C=C1\N(C)c2ccccc2C1(C)C	84*	-0.15	/	7	-3
Cc1ccc(-c2cc(C(F)F)n3ncc(C(=O)N4CCN(c5ccccn5)CC4)c3n2)cc1	100*	-2.2	/	-19	26
Nc1cc(C(=O)c2ccccc2)ccc1N1CCOCC1	54*	1.1	0.88	-3	-18
Cc1ccc(NC(=O)N(Cc2ccco2)C(C)c2ccco2)cc1C (stereo not drawn)	3	/	/	31	0
COc1ccc(CNC(=O)C2CC(=O)N(c3ccc(OCC(=O)N4C(C)CCCC4C)cc3)C2)cc1 (stereo not drawn)	5	/	1	14	64*
COc1ccc(NC(=O)C2CCCCN2CC(=O)OCc2ccccc2)cc1OC (stereo not drawn)	-1	0.89	/	-3	10
SMILES	L major viab	Cl transport mod	ROMK mod	Calpain2 inh	WT yeast gro inh
CCCC(c1nnnn1Cc1cccs1)N1CCN(c2nc3ccccc3s2)CC1 (stereo not drawn)	97*	-1.6	-0.0092	8	34
Cc1cccc(NC(=S)N/N=C/c2ccc([N+](=O)[O-])s2)c1	93*	1.3	/	29	9
COc1ccccc1NC1=C(Cl)C(=O)N(C2CCCCC2)C1=O	10	/	/	37	70*
CN=C1SC(C(=O)Nc2ccccc2Cl)CC(=O)N1c1ccc(OC(F)(F)Cl)cc1 (stereo not drawn)	-1	1.4	0.28	-18	11
Cc1ccc2nsnc2c1NC(=O)c1cccc([N+](=O)[O-])c1	-1	0.65	/	13	-5
COc1ccc2oc(=O)c(C(=O)Nc3ccccc3O)cc2c1	/	0.54	-0.075	-13	/
O=C(CCc1nnc(CCCCc2ccccc2)o1)N1CCC(N2CCCC2)CC1	-5	/	-0.74	-64	-14
O=C(c1ccc(CSc2ccccc2)cc1)N1CCN(c2ccccc2)CC1	6	-0.39	-0.0097	32	70*
Cc1ccc2c(c1)-c1c(ssc1=S)C(C)(C)N2C(=O)c1ccco1	33	0.8	0.36	-10	53
CCn1c(=O)cc(SCC(=O)NCCCN2CCN(c3ccccc3F)CC2)c2ccccc21	0	-0.93	/	-5	13
CCOc1ccc(-n2nnnc2SCC(=O)NNC(=O)c2ccco2)cc1	-2	-0.092	0.24	15	-3
O=C(c1sccc1Cl)N1CCN(Cc2ccc3c(c2)OCO3)CC1	/	-0.38	/	8	/
CNC(=S)N(Cc1cccs1)Cc1cc2cc(OC)c(OC)cc2[nH]c1=O	62*	-0.82	-0.2	-77	-8
O=C(COC(=O)C1CCN(S(=O)(=O)c2ccccc2)CC1)NC(=O)c1ccc(OC(F)F)cc1	57*	0.34	2.1	-28	-10
COc1cc(Cl)cc2c1Sc1ccccc1/C2=C/CCN(C)C	59*	/	/	19	29
CSC1=NNC(c2ccc(C(C)(C)C)cc2)=NN1	/	0.0019	0.2	-10	/
Cc1cc(-c2sccc2C)nc(-n2cccc2)n1	-3	0.35	/	-1	68*
COc1ccc(CSc2nnc3[nH]c(=O)cc(N)n23)cc1	-2	0.7	-0.18	15	15
Cc1ccc(NC(=O)COC(=O)CN2C(=O)NC(C)(C)C2=O)cc1S(=O)(=O)N1CCOCC1	-2	0.37	0.11	-16	-25
CC(C)(C)c1nnc(N/N=C/c2cc(Br)ccc2O)n(N)c1=O	98*	1.1	-0.63	11	16
Cc1nn(CC(O)CN2c3ccccc3Sc3ccccc32)c(C)c1Br (stereo not drawn)	64*	-0.022	-0.041	43	91*
CC(C)CCn1c(=O)c2ccccc2n2c(CCl)nnc12	93*	-0.42	-1.6	7	-7
O=C(Nc1ccccc1Cl)N(Cc1nc2ccccc2c(=O)[nH]1)Cc1cccs1	44	0.41	0.35	-2	-8
COc1ccc(NC(=O)c2sc3cc(C(F)(F)F)cnc3c2-c2cccs2)cc1	9	0.79	0.53	-67	2

Screening data: PubChem, several laboratories
